Test results as given in PubChem BioAssay (NCI).
The panel holds about 83,000 compounds, 20% with a hit somewhere; the sample as a whole holds those more often.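 Percent growth is the endpoint: 0 to 100 indicates growth inhibition (40 means 60% inhibition), 0 means no net growth, and negative values indicate cell death.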 Activity calls are given as the source filed them. Rule for the calls: active = growth percent below 10; inactive = the rest.

Key:
Experiment in all cases: NCI-60 one-dose screen, 48 h (100 = growth as untreated, 0 = no growth, -100 = all killed)
Conditions in all cases: 10 µM unless noted
HCT-15 colon = test system: HCT-15 colon
HT29 colon = test system: HT29 colon
SNB-75 CNS = test system: SNB-75 CNS
SNB-19 CNS = test system: SNB-19 CNS
U251 CNS = test system: U251 CNS
PC-3 prostate = test system: PC-3 prostate
UACC-62 melanoma = test system: UACC-62 melanoma
LOX IMVI melanoma = test system: LOX IMVI melanoma
SK-MEL-28 melanoma = test system: SK-MEL-28 melanoma
SK-MEL-5 melanoma = test system: SK-MEL-5 melanoma

Measured: growth

COc1ccc2nc(-c3ccc(Cl)cc3)cc(-c3nnc(SC/C(=N/O)c4ccccc4)o3)c2c1
inactive: HCT-15 colon 48.3% | HT29 colon 27% | SNB-75 CNS 84.8% | SNB-19 CNS 68.4% | U251 CNS 17.3% | PC-3 prostate 30% | UACC-62 melanoma 49.1% | LOX IMVI melanoma 44.2% | SK-MEL-28 melanoma 44.2%

Cc1c(Br)cccc1NC(=O)c1sc2nc3c(cc2c1N)CN(Cc1ccccc1)CC3
inactive: HCT-15 colon 18.2% | SNB-19 CNS 23% | PC-3 prostate 31.8% | SK-MEL-5 melanoma 19.4% | LOX IMVI melanoma 30.9% | SK-MEL-28 melanoma 53.8%
active: HT29 colon 0.812% | SNB-75 CNS -9.13% | U251 CNS 9.19%

Cc1cnc(SCc2ccc(Cl)cc2Cl)nc1Nc1ccc(Cl)c(Cl)c1
inactive: HCT-15 colon 99.8% | HT29 colon 85.1% | SNB-75 CNS 85.4% | SNB-19 CNS 96.7% | U251 CNS 93.9% | PC-3 prostate 71.6% | UACC-62 melanoma 53.4% | LOX IMVI melanoma 81.2% | SK-MEL-28 melanoma 111%

COc1c(O)cc2oc3cc(O[C@@H]4OC(C)[C@@H](O)[C@H](O)C4O)c(CC=C(C)C)c(O)c3c(=O)c2c1CC=C(C)C (some centres not stated)
inactive: HCT-15 colon 85.1% | HT29 colon 84.3% | SNB-75 CNS 88.9% | SNB-19 CNS 102% | U251 CNS 86.6% | PC-3 prostate 74.9% | UACC-62 melanoma 96.9% | LOX IMVI melanoma 89.3% | SK-MEL-28 melanoma 105%

Cc1cccc(C)c1NCc1nnc(-c2ccc(O)cc2)o1
inactive: HCT-15 colon 97.7% | HT29 colon 106% | SNB-75 CNS 77.8% | SNB-19 CNS 108% | U251 CNS 105% | PC-3 prostate 95.1% | LOX IMVI melanoma 96.8% | SK-MEL-28 melanoma 102%

O=c1[nH]nc(-c2ccccc2)c2sc(NC(=S)Nc3ccc(Cl)cc3)nc12
inactive: HCT-15 colon 89.9% | HT29 colon 74.8% | SNB-75 CNS 84.1% | SNB-19 CNS 102% | U251 CNS 92.1% | PC-3 prostate 92% | SK-MEL-5 melanoma 101% | LOX IMVI melanoma 92.4% | SK-MEL-28 melanoma 110%

Cc1ccc(SC2c3ccc(C)cc3Oc3nc(N)c(C#N)c(N)c32)cc1 (configuration not stated)
inactive: HCT-15 colon 30.7% | HT29 colon 103% | SNB-75 CNS 73.2% | SNB-19 CNS 109% | U251 CNS 85.1% | PC-3 prostate 80.6% | LOX IMVI melanoma 37.7% | SK-MEL-28 melanoma 87.7%

COc1cccc(NC(=O)Nc2ccc(Nc3ncnc4[nH]c(C)c(C)c34)cc2)c1
inactive: HCT-15 colon 94.1% | HT29 colon 95.5% | SNB-75 CNS 82.2% | SNB-19 CNS 98.5% | U251 CNS 90.3% | PC-3 prostate 93.9% | UACC-62 melanoma 96.6% | LOX IMVI melanoma 99.7% | SK-MEL-28 melanoma 104%

c1ccc2nc(N3CCOCC3)c(N3CCCCC3)nc2c1
inactive: HCT-15 colon 100% | HT29 colon 96.1% | SNB-75 CNS 76.7% | SNB-19 CNS 93.9% | U251 CNS 96.9% | PC-3 prostate 90.8% | UACC-62 melanoma 83.1% | LOX IMVI melanoma 99.1% | SK-MEL-28 melanoma 109%

CCN(CC)CC#CCOC(=O)[C@]1(C)CCC[C@]2(C)[C@H]3C[C@H]4C(C(C)C)=C[C@]3(CC[C@H]21)[C@@H]1C(=O)CCC(=O)[C@@H]14
inactive: HCT-15 colon 42.7% | SNB-75 CNS 55.4% | SNB-19 CNS 70.4% | U251 CNS 38.3% | PC-3 prostate 25% | SK-MEL-5 melanoma 58.8% | LOX IMVI melanoma 38.7% | SK-MEL-28 melanoma 66.2%
active: HT29 colon 5.05%

O=C1Nc2ccc(Cl)cc2/C1=N/c1nc(-c2ccc(Cl)cc2)cs1
inactive: HCT-15 colon 26.7% | SNB-75 CNS 26.2% | SNB-19 CNS 10.8% | SK-MEL-28 melanoma 16.3%
active: HT29 colon -0.232% | U251 CNS -3.58% | PC-3 prostate 2.97% | UACC-62 melanoma -46.6% | LOX IMVI melanoma -7.47%

O=C(Nc1ccccc1)NS(=O)(=O)c1c[nH]c(=S)[nH]c1=O
inactive: HCT-15 colon 109% | HT29 colon 73.7% | SNB-75 CNS 89.2% | SNB-19 CNS 106% | U251 CNS 93.3% | PC-3 prostate 100% | UACC-62 melanoma 99.5% | LOX IMVI melanoma 92.4% | SK-MEL-28 melanoma 116%

O=C1CCC23OC(C(O)c4ccccc4N12)C1C(Br)=NOC13 (configuration not stated)
inactive: HCT-15 colon 97.4% | HT29 colon 106% | SNB-75 CNS 80.8% | SNB-19 CNS 108% | U251 CNS 107% | PC-3 prostate 99.2% | UACC-62 melanoma 109% | LOX IMVI melanoma 99.7% | SK-MEL-28 melanoma 106%

COc1ccc(C(=S)c2cc(OC)c(OC)c(OC)c2)cc1OC(=O)CCl
active: U251 CNS 4.79%
inactive: HCT-15 colon 14.3% | HT29 colon 24% | SNB-75 CNS 53.8% | SNB-19 CNS 31.4% | PC-3 prostate 14.1% | UACC-62 melanoma 47.9% | LOX IMVI melanoma 19.6% | SK-MEL-28 melanoma 67.8%

C=C1C(=O)O[C@H]2[C@H]1CC/C(COC(=O)c1cccnc1N)=C\CC[C@@]1(C)O[C@@H]21
inactive: SNB-75 CNS 66% | SNB-19 CNS 25.7% | U251 CNS 28.8% | PC-3 prostate 24.8% | UACC-62 melanoma 33% | SK-MEL-28 melanoma 19.6%
active: HCT-15 colon 0.999% | HT29 colon -10.4% | LOX IMVI melanoma 7.48%

COc1ccc2c(c1)Oc1nc(N)c(C#N)c(N)c1C2Sc1ccc(SC)cc1 (configuration not stated)
active: HCT-15 colon -10.9% | LOX IMVI melanoma -39.2%
inactive: HT29 colon 17.2% | SNB-75 CNS 34.2% | SNB-19 CNS 58.2% | U251 CNS 13.9% | PC-3 prostate 35.9% | UACC-62 melanoma 50.7% | SK-MEL-28 melanoma 32.7%

Cc1cccc(C)c1Nc1nnc(-c2ccc(F)cc2)o1
inactive: HCT-15 colon 110% | HT29 colon 111% | SNB-75 CNS 80.2% | SNB-19 CNS 104% | U251 CNS 104% | PC-3 prostate 98.6% | UACC-62 melanoma 103% | LOX IMVI melanoma 95.1% | SK-MEL-28 melanoma 100%

CN1CC=C(c2cc(NC(=O)Nc3ccc(Oc4ccnc(NC(=O)C5CC5)c4)c(F)c3)cc(C(F)(F)F)c2)CC1
active: HCT-15 colon 5.35% | HT29 colon -13.6% | SNB-75 CNS -76.4% | SNB-19 CNS 2.04% | U251 CNS -1.77% | PC-3 prostate 3.71% | UACC-62 melanoma -22.1% | LOX IMVI melanoma -46.5% | SK-MEL-28 melanoma -1.25%

COc1ccc(-c2cc(-c3nnc(SCC(=O)Nc4ccc(C(C)=O)cc4)o3)c3ccccc3n2)cc1
inactive: HCT-15 colon 23.3% | HT29 colon 38.9% | SNB-19 CNS 13.8% | UACC-62 melanoma 25.8% | SK-MEL-28 melanoma 42.7%
active: SNB-75 CNS -5.55% | U251 CNS -68.6% | PC-3 prostate 6.81% | LOX IMVI melanoma 4.15%

C=CCn1c(SCC(=O)Nc2ccc(C(=O)/C=C/c3ccc(Cl)cc3)cc2)nnc1-c1cc(OC)c(OC)c(OC)c1
inactive: HCT-15 colon 89.7% | HT29 colon 97.4% | SNB-75 CNS 86.2% | SNB-19 CNS 85.3% | U251 CNS 90.7% | PC-3 prostate 75.2% | UACC-62 melanoma 70.4% | LOX IMVI melanoma 91.8% | SK-MEL-28 melanoma 106%

CC1CCCN(CCCCCOc2ccc3oc4ccccc4c(=O)c3c2)C1 (configuration not stated)
inactive: HCT-15 colon 26.4% | SNB-75 CNS 75.8% | SNB-19 CNS 83.6% | U251 CNS 62.7% | PC-3 prostate 73.7% | LOX IMVI melanoma 33.2% | SK-MEL-28 melanoma 45%
active: HT29 colon 8.93% | UACC-62 melanoma -26.5%

CCOc1ccccc1C(=O)/C=C/c1cc2ccccc2[nH]c1=O
inactive: SNB-75 CNS 21% | PC-3 prostate 14.9%
active: HCT-15 colon -58.9% | HT29 colon -44.6% | SNB-19 CNS -72.9% | U251 CNS -92.2% | UACC-62 melanoma -65.3% | LOX IMVI melanoma -81.8% | SK-MEL-28 melanoma -3.66%

CC(C)(C)c1ccc(O)c(Cc2cc(C(C)(C)C)ccc2O)c1
inactive: HCT-15 colon 101% | HT29 colon 98.7% | SNB-75 CNS 89.2% | SNB-19 CNS 101% | U251 CNS 90.2% | PC-3 prostate 12.5% | SK-MEL-5 melanoma 99% | LOX IMVI melanoma 99.1% | SK-MEL-28 melanoma 104%

Cc1ccc(C2=N[C@H]3CCC[C@@H]3N(c3ccccc3)C(C(Cl)Cl)=N2)cc1
inactive: HCT-15 colon 99% | HT29 colon 89.7% | SNB-75 CNS 77% | SNB-19 CNS 113% | U251 CNS 112% | PC-3 prostate 101% | LOX IMVI melanoma 87.9% | SK-MEL-28 melanoma 101%

COc1cc(C(=O)Nc2cc(OC)c3ccn(C)c3c2)cc2c1C[C@]1(C)CC[C@@H](O)C(C)(C)[C@H]1O2
inactive: HCT-15 colon 20.9% | SNB-19 CNS 33.3% | U251 CNS 16.5% | SK-MEL-28 melanoma 13.4%
active: HT29 colon 5.58% | SNB-75 CNS -9.5% | PC-3 prostate 3.01% | UACC-62 melanoma -8.05% | LOX IMVI melanoma -14.6%

C=C1C(=O)O[C@H]2[C@H]1CC/C(COC(=O)c1cn(C)c3ccccc13)=C\CC[C@@]1(C)O[C@@H]21
inactive: SNB-75 CNS 59% | SNB-19 CNS 25.6% | U251 CNS 11.7%
active: HCT-15 colon -44.9% | HT29 colon -77.2% | PC-3 prostate -55.1% | SK-MEL-5 melanoma 4.24% | LOX IMVI melanoma -86.5% | SK-MEL-28 melanoma -22%

N#Cc1c(-c2ccc(Cl)cc2)cc(-c2cc3ccccc3o2)nc1SCC(=O)c1ccc(Cl)cc1
inactive: HCT-15 colon 91.4% | HT29 colon 97.1% | SNB-75 CNS 76.7% | SNB-19 CNS 99.9% | U251 CNS 93.8% | PC-3 prostate 84.6% | UACC-62 melanoma 93.5% | LOX IMVI melanoma 91% | SK-MEL-28 melanoma 100%

Cc1nc2sc(C(=O)Nc3ccccc3Cl)c(N)c2cc1C(C)O (configuration not stated)
inactive: HCT-15 colon 61.4% | HT29 colon 34.3% | SNB-75 CNS 72.8% | SNB-19 CNS 83.2% | U251 CNS 66.5% | SK-MEL-5 melanoma 80.7% | UACC-62 melanoma 68.2% | LOX IMVI melanoma 74.5% | SK-MEL-28 melanoma 84.7%

CC1(c2ccccc2Cl)NC(=O)NC1=O (configuration not stated)
inactive: HCT-15 colon 99.2% | HT29 colon 97.9% | SNB-75 CNS 88.1% | SNB-19 CNS 97.8% | U251 CNS 96.7% | UACC-62 melanoma 95.5% | LOX IMVI melanoma 97.5% | SK-MEL-28 melanoma 105%
